High-throughput results (PubChem)
Sa ugtP lethal: growth inhibition of ugtP-null S. aureus, primary screen, RN4220 ugtP deletion, OD600; 16 h; growth inhibition, % (no concentration beside the values); hit rate 0.54% among 330,000; AID 1259309, 2017; in the data active = growth inhibition above about 68%;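 also: plate controls were untreated wells for no effect and antibiotic for full effect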
CCHF vOTU inh-1: CCHFV vOTU protease inhibitors, primary screen, biochemical, Pep-AMC substrate, fluorescence; inhibition, % at 11.5 µM; Crimean-Congo hemorrhagic fever virus L polyprotein viral ovarian tumor (vOTU) protease …; hit rate 0.55% among 370,000; also: 0% = vehicle wells with enzyme and 100% = no enzyme wells
MazEF act: activators of E. coli MazEF toxin-antitoxin RNase, primary screen, biochemical, fluorescence, uHTS | Endoribonuclease toxin MazF (Escherichia coli (strain K12)), P0AE70 | activation, % at 20 µM | FAM/BHQ RNA-DNA oligo cleavage fluorescence, 5 h | hit rate 0.32% among 350,000; in the data active = activation above about 50%
Target sequence (P0AE70 whole entry, looked up): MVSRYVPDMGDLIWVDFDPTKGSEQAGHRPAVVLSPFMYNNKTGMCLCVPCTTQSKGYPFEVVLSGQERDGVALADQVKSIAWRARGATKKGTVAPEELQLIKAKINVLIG
Sa RN4220 lethal: growth inhibition of S. aureus RN4220, primary screen, OD600 | 16 h | inhibition, % (concentration not given with the values) | hit rate 0.33% among 330,000 | AID 1259311, 2017; in the data active = inhibition above about 85%;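 also: plate controls were untreated cells for no effect and reference antibiotic for full effect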
SARS 3CLpro inh: SARS-CoV 3CLpro protease inhibitors, primary screen, biochemical, quenched FRET | inhibition, % at 6 µM | Replicase polyprotein 1ab (Severe acute respiratory syndrome coronavirus), P0C6X7 | recombinant SARS-CoV 3CLpro, quenched FRET peptide cleavage | hit rate 0.14% among 290,000; in the data active = inhibition above about 12%
Mtb betalactam: beta-lactam sensitization of Mtb H37Rv, H37Rv; M. tuberculosis H37Rv growth with meropenem, percent inhibition; inhibition, % at 25 µM; hit rate 0.27% among 330,000; call rule not given here;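 also: growth measured after seven days incubation then overnight dye step; 0% = bacteria only wells and 100% = bacteria with antibiotic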
CCHF vOTU inh-2: CCHFV vOTU protease inhibitors, confirmation, biochemical, Pep-AMC substrate, fluorescence; shares compounds with CCHF vOTU inh-1; Recombinant CCHFV vOTU; inhibition, % at 11.5 µM; hit rate 17% among 1,900; AID 686976, 2013
Active calls of the source: *; nt = not tested or not shown. An excerpt weighted towards active compounds, which were near 1.3% of everything screened. Rule as the data show it, unless noted: active = inhibition above about 30%; inactive = the rest.

SMILES | Sa ugtP lethal | CCHF vOTU inh-1 | MazEF act | Sa RN4220 lethal | SARS 3CLpro inh | Mtb betalactam | CCHF vOTU inh-2
Cc1cccc(NC(=S)NN=Cc2ccc(Cl)c([N+](=O)[O-])c2)c1 | -8 | nt | nt | 1 | nt | nt | nt
CC(NS(=O)(=O)/C=C/c1ccccc1)C(=O)O (configuration not stated) | -5 | 32* | -1 | 2 | 1 | 0 | -15
COc1cc2c(c(OC)c1OC)-c1c(cc3c(c1OC)OCO3)C1OC2C(C)C1C (configuration not stated) | 6 | nt | nt | 7 | nt | nt | nt
CN(C)c1ccc(-c2[nH][nH]c(=O)c2NC(=O)c2ccc3ccccc3n2)cc1 | nt | 105* | nt | nt | nt | nt | -11
O=C(CSc1nnc(-c2ccccc2)c(-c2ccccc2)n1)Nc1ncc(Cl)cc1Cl | 4 | -2 | 0 | 5 | 2 | 6 | nt
CC=CC(=O)N1CC2(CC(c3cccc(NC(=O)COc4ccc(Cl)cc4)c3)=NO2)CC1C(N)=O (configuration not stated) | 6 | nt | nt | 4 | nt | nt | nt
COc1ccc(C(=O)CC(=O)c2ccc(F)cc2)cc1 | 3 | 5 | -1 | 3 | nt | 13 | nt
Nc1ccc2cc3ccc(N)cc3nc2c1 | nt | 53* | nt | nt | nt | nt | 30*
Cc1ccc(-c2csc3ncnc(SCC(N)=O)c23)cc1 | 20 | -9 | 2 | 3 | 1 | 7 | nt
CC(=O)[C@@H]1[C@@H]2C(=O)N(Cc3ccccc3)C(=O)[C@@H]2C2c3ccccc3C=CN21 (some centres not stated) | 0 | 64* | 9 | 7 | -1 | 8 | 33*
CCOC(=O)C1=C(COC(=O)c2sccc2C)NC(=O)NC1C (configuration not stated) | 8 | 13 | 7 | 7 | nt | -4 | nt
CCOC(=O)c1c(NC(=O)/C=C/C(=O)O)sc(C)c1-c1ccc(C(C)(C)C)cc1 | 30 | 45* | -3 | 11 | 6 | 6 | 16
O=S(=O)(c1ccc2nc(-c3ccco3)c(-c3ccco3)nc2c1)N1CCOCC1 | -2 | 73* | -8 | 5 | 3 | 5 | 40*
NC1=C(Br)C(=O)c2ncccc2C1=O | nt | 107* | 8 | nt | nt | nt | 94*
Cc1cc(C)c2sc(N(CCCN(C)C)C(=O)c3ccc(Br)s3)nc2c1 | 0 | 31* | -6 | 0 | -1 | 22 | 4
CCc1nn(CCCC(=O)NCc2ccccc2Br)c(=O)c2cc3occc3n12 | -3 | 47* | -2 | 1 | 1 | -9 | -4
CCOC(=O)[C@]12CCCC=C1N(Cc1ccc(Cl)cc1Cl)C(=O)[C@H](CC(=O)NCCc1ccccc1OC)C2 | nt | 30* | nt | nt | nt | nt | -2
CC1=NN(c2ccccc2)C(=O)C1C=Nc1ccc(N(C)C)cc1 (configuration not stated) | 5 | 30* | -10 | 3 | -1 | -6 | 2
Cc1onc(-c2ccccc2)c1C(=O)N/N=C/c1ccc(O)c([N+](=O)[O-])c1 | nt | 33* | 8 | nt | 1 | 0 | -11
O=C(N/N=C/c1c(O)n(CCc2ccccc2)c(=O)[nH]c1=O)c1ccccc1O | 2 | 32* | -18 | 5 | 1 | 2 | -8
Cc1ccccc1-c1cc(=O)c2c(O)cccc2o1 | 14 | 35* | 11 | 9 | nt | 21 | -2
Cn1c2ccc(Cl)cc2c2nc3ccccc3nc21 | 9 | 9 | -5 | -4 | -4 | 5 | nt
Cc1cc(=O)[nH]c(N/N=C/C=C/c2ccccc2)n1 | nt | 35* | 0 | nt | 0 | 1 | -3
CCCCC[C@@H](C)N1C[C@H](COCc2ccccc2)Oc2cc(N3CCC[C@@H]3CO)ccc2S1(=O)=O | nt | 33* | nt | nt | nt | nt | 17
Nc1ccn(CC(=O)NC(CO)Cc2c[nH]c3ccccc23)c(=O)n1 (configuration not stated) | 0 | nt | nt | 7 | nt | nt | nt
SMILES | Sa ugtP lethal | CCHF vOTU inh-1 | MazEF act | Sa RN4220 lethal | SARS 3CLpro inh | Mtb betalactam | CCHF vOTU inh-2
COC(=O)c1cc(C)nc2c1C(=O)C(=O)C=C2N1CCOCC1 | -1 | 107* | -9 | 0 | 3 | -5 | 109*
O=C1CC2c3c(cccc3CN1Cc1ccccc1Br)CC(O)C2O (configuration not stated) | -4 | nt | nt | 9 | nt | nt | nt
O=C1Nc2cc(C(=O)NCC3CCCO3)ccc2S/C1=C/c1ccccc1F (configuration not stated) | -8 | 31* | 13 | 7 | 6 | -2 | -23
Cc1[nH][nH]c(=O)c1C(c1ccc(-c2cccc(C(=O)O)c2)o1)c1c(C)[nH][nH]c1=O | 2 | 40* | -7 | 1 | 3 | 5 | -14
COc1cccc(Oc2ccc(S(=O)(=O)N3CCCC3)cc2[N+](=O)[O-])c1 | nt | 34* | -3 | nt | 0 | 9 | -12
O=C(CNC(=O)c1ccncc1)NN=Cc1cc(Br)ccc1O | 0 | nt | nt | -3 | nt | nt | nt
CCN(CC)c1ccc(C=NNC(=O)Nc2ccccc2)cc1 | -13 | nt | nt | 1 | nt | nt | nt
COC(=O)[C@]12C[C@H](CC(=O)NCc3cccc(C(F)(F)F)c3)C(=O)N(CCC3=CCCCC3)C1=C[C@H](C(C)(C)C)O[C@@H]2C | nt | 12 | nt | nt | nt | nt | nt
O=C(c1ccccc1)c1coc2ccc(O)c(Cl)c12 | 2 | 2 | -2 | 8 | 0 | 18 | nt
O=C(Cc1ccc(Cl)cc1)Nc1ccccc1Sc1ccccc1 | -2 | -4 | 2 | -3 | -2 | 7 | nt
O=C1C(O)=C(O)C(=O)c2ccccc21 | 2 | 105* | 2 | -2 | nt | 2 | 60*
CC(NC(=O)c1nc[nH]c1C(=O)NCc1ccc(CNC(=O)OC(C)(C)C)cc1)C(=O)OC(C)(C)C (configuration not stated) | -7 | nt | nt | 9 | nt | nt | nt
CCOC(=O)c1c(C)oc2c1C(=O)c1ccccc1C2=O | 16 | 16 | 8 | 20 | 0 | 2 | nt
O=C(O)c1ccccc1NS(=O)(=O)c1ccc(NN=Cc2cccc(O)c2O)c([N+](=O)[O-])c1 | 2 | nt | nt | 21 | nt | nt | nt
CC(C=NNC(=O)CSc1ccccn1)=Cc1ccc(C(C)C)cc1 | -19 | nt | nt | 1 | nt | nt | nt
N#CC(C#N)=Cc1ccc(N2CCOCC2)cc1 | -4 | 30* | -8 | 2 | 2 | 3 | -8
Cc1c(C)c2ccc(OCC(=O)NC(Cc3c[nH]c4ccc(O)cc34)C(=O)O)c(C)c2oc1=O (configuration not stated) | 7 | 6 | -1 | -1 | 3 | -4 | nt
CN1c2ccccc2C(O)=C(C(=S)Nc2ccc(Cl)cc2)S1(=O)=O | 16 | 31* | -4 | 50 | 0 | 59 | 6
O=C(O)c1cccc(NS(=O)(=O)c2ccc3nnn(O)c3c2)c1 | 0 | 11 | 8 | -1 | -7 | -14 | nt
